For part of these data: Entries with a potency or affinity are not part of this list. This is one part of the list. Activity calls are given as the source filed them.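 The calls were made as follows, unless noted: active = at 20 µM dose, 40% or more inhibition averaged across four replicates; inactive = the rest.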
Legend:
[1] = Brca1-Bard1 BiLC signal decrease – luminescence, single concentration, counter-screen for Mdm2/MdmX interaction inhibitor project, confirmation (AID 504668; call rule not given here); details: Brca1/Bard1 bimolecular luciferase complementation counterscreen, at 8 µM, stronger effect = higher value
[2] = biological target: Tumor necrosis factor receptor superfamily member 10B (Homo sapiens) (UniProt O14763); assay: viability loss of caspase-8 NB7 cells with TRAIL – with/without TRAIL, luminescence panel, confirmation (AID 651596; in the data active = activity above about 50%); details: NB7 neuroblastoma + caspase-8, TRAIL sensitization, NB7 Caspase-8, with TRAIL, mean of runs, at 10 µM, stronger effect = higher value
[3] = as above; details: NB7 neuroblastoma + caspase-8, without TRAIL, NB7 Caspase-8, without TRAIL, mean of runs, at 10 µM
[4] = biological target: Carboxy-terminal domain RNA polymerase II polypeptide A small phosphatase 1 (Homo sapiens) (UniProt Q9GZU7); assay: SCP1 melting temperature change from compounds – biophysical, differential scanning fluorimetry, orthogonal assay for Scp-1 inhibitor project, confirmation (AID 540329;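 active = substances whose mean melting-temperature shift, as a percentage of the reference inhibitor's shift, reaches about 5.3%, limit read from the data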;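 also: 0% = Tm of DMSO wells and 100% = Tm with sodium orthovanadate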); details: Recombinant SCP1, Sypro Orange thermal shift Tm; at 40 µM; stronger effect = higher value
[5] = MLLE domain peptide-binding blockers, IC50 – biochemical, fluorescence polarization, FITC-PAM2 peptide, dose response (AID 602259;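 active = mean IC50 at or below a set limit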); details: GST-MLLE/FITC-PAM2 peptide binding
[6] = inhibition of PEG-3 promoter luciferase signal – cell-based, HeLa, luciferase reporter, single concentration, confirmation (AID 602417); details: HeLa PEG-Prom luciferase reporter, luminescence, overnight; at 20 µM; stronger effect = higher value
[7] = HIF-2a driven luciferase blockers, single dose – luminescence, 786-0 RCC cells, confirmation (AID 651580;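 active = mean inhibition across four replicates of at least 40 percent at the single tested concentration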); details: HIF-2a luciferase reporter luminescence, overnight, at 18.8 µM, stronger effect = higher value
[8] = HIF-1a luciferase reporter signal reduction – MiaPaCa-2 cells, single concentration, counter-screen for HIF-2a inhibitor project, confirmation (AID 651589;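 active = mean inhibition of the reporter signal across four replicates at the single tested dose of 50% or more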); details: MiaPaCa-2 HIF-1a luciferase reporter, desferoxamine, overnight; at 18.8 µM; stronger effect = higher value
[9] = NF-kB reporter suppression in CF airway cells – cell-based, GFP fluorescence, single concentration, confirmation (AID 602472; in the data active = inhibition above about 40%;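 also: stimulus PAF is a Pseudomonas aeruginosa filtrate and not platelet activating factor; plate controls were DMSO wells with stimulus for no effect and unstimulated DMSO wells for full effect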); details: KKLEB CF airway cells, PAF-induced NF-kB-GFP fluorescence, overnight; at 5 µM; stronger effect = higher value
PEG-3 [10] = biological target: PEG-3 (UniProt Q6IN02); assay: inhibition of PEG-3 promoter-driven reporter – cell-based, HeLa, luciferase, CREF/GAPDH counter-screen panel, dose response (AID 624167); details: CREF/GAPDH counter-screens; HeLa PEG-Prom luciferase reporter, overnight, run 1, dose range 1, at 100 µM (top of the series) unless noted
PEG-3 [11] = biological target: PEG-3 (UniProt Q6IN02); assay: as above; details: CREF/GAPDH counter-screens; HeLa PEG-Prom luciferase reporter, overnight, run 2, dose range 1, at 100 µM (top of the series) unless noted
Rat fibroblasts (CREF) [12] = assay: as above; details: CREF/GAPDH counter-screens; run 1, dose range 1, at 100 µM (top of the series)
Rat fibroblasts (CREF) [13] = assay: as above; details: CREF/GAPDH counter-screens; run 2, dose range 1, at 100 µM (top of the series)
[14] = biological target: Tumor necrosis factor receptor superfamily member 10B (Homo sapiens) (UniProt O14763); assay: compound enhancement of TRAIL-induced cell killing – NB7 cells plus caspase-8, luminescence, panel, dose response (AID 652002); details: NB7 neuroblastoma +caspase-8, TRAIL sensitization, luminescence viability, NB7+Caspase-8, with TRAIL, run 1; at 12.5 µM (top of the series)
[15] = biological target: Tumor necrosis factor receptor superfamily member 10B (Homo sapiens) (UniProt O14763); assay: as above; details: NB7 neuroblastoma +caspase-8, TRAIL sensitization, luminescence viability, NB7+Caspase-8, with TRAIL, run 2; at 12.5 µM (top of the series)
[16] = as above; details: NB7 neuroblastoma +caspase-8, no TRAIL, compound-alone cytotoxicity counter-screen, luminescence viability, NB7+Caspase-8, run 1; at 12.5 µM (top of the series) unless noted
[17] = as above; details: NB7 neuroblastoma +caspase-8, no TRAIL, compound-alone cytotoxicity counter-screen, luminescence viability, NB7+Caspase-8, run 2; at 12.5 µM (top of the series) unless noted

PEG-3, sequence (Q6IN02 whole entry, looked up): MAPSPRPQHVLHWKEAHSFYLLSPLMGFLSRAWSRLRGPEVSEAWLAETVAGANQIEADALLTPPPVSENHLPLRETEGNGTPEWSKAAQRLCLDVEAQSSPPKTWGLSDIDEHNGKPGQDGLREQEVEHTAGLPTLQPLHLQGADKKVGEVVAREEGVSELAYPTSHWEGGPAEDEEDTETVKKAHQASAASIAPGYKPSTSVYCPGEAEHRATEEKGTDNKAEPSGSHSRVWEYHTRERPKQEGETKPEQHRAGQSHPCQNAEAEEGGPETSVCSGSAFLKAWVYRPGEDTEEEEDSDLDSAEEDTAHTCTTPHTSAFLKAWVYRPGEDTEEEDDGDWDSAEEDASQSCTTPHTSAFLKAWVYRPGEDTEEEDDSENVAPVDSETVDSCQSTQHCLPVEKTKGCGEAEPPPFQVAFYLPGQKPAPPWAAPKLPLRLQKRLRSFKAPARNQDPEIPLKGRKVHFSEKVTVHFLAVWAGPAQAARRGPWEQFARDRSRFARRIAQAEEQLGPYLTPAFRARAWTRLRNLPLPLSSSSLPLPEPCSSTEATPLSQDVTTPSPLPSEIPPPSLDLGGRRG
Tumor necrosis factor receptor superfamily member 10B (Homo sapiens), sequence (O14763 whole entry, looked up): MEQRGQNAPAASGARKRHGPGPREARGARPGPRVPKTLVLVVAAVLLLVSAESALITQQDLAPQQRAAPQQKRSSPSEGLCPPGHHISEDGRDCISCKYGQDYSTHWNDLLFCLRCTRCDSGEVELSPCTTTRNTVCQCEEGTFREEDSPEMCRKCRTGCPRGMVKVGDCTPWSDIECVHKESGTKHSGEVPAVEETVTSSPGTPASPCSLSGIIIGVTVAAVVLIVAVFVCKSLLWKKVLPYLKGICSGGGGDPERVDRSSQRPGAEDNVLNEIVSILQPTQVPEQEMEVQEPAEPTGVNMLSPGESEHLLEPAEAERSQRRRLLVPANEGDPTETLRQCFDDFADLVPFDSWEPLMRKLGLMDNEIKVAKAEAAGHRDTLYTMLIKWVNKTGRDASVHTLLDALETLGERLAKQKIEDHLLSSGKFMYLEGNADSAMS
Carboxy-terminal domain RNA polymerase II polypeptide A small phosphatase 1 (Homo sapiens), sequence (Q9GZU7 76-261 limits assumed): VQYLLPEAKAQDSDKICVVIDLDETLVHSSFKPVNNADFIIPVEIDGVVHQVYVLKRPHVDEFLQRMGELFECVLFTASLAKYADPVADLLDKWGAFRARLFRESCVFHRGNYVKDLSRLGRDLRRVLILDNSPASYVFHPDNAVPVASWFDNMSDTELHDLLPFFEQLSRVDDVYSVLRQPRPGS

Q: Which results are given for Cc1ccc2nc(/C(C#N)=C\c3ccc([N+](=O)[O-])o3)[nH]c2c1?
A: inhibition [1]: 29.9% (active); activity [2]: 95.6%; activity [3]: 99%

Q: For O=C(Cn1nnc(-c2ccc3c(c2)OCO3)n1)NCc1ccco1, which thermal shift relative to vanadate control [4] is on record?
A: 2.67% (inactive)

Q: For CC[n+]1c(C)n(-c2ccccc2)c2ccc(NC(C)=O)cc21, which thermal shift relative to vanadate control [4] is on record?
A: -13.8% (inactive)

Q: Which IC50 [5] does the source give for C[c-]1[c-](C)[c-](C)[c-](C)[c-]1C.[Fe].c1cc2nccc(N3CCCC3)[c-]2c1 (stereo not given) here?
A: > 66 µM (inactive)

Q: With Cc1ccc(C(NC(=O)C2CCN(CCOc3ccc(Cl)cc3Cl)CC2)c2ccccn2)cc1 (stereo not given) as the compound, how does the inhibition [6] read?
A: 36.9% (inactive)

Q: Which results are given for Cc1c(CCC(=O)O)c(=O)oc2c(C)c(OCc3ccccc3Cl)ccc12?
A: inhibition [7]: 63.3% (active); inhibition [8]: 46.2% (inactive)

Q: Which results are given for O=C(O)c1ccc(N/N=C/c2ccc3ncccc3c2)cc1?
A: inhibition [7]: 66.4% (active); inhibition [8]: 39.2% (inactive)

Q: With COc1ccc(NC(=S)SC)cc1OC as the compound, how does the inhibition [9] read?
A: 39.3% (inactive)

Q: For COc1ccc(OC)c(Cc2cnc3nc(N)nc(N)c3c2C)c1, which inhibition [6] is on record?
A: 66.8% (active)

Q: What about the inhibition (PEG-3 [10]) of the same compound?
A: 88.7%

Q: And the inhibition (PEG-3 [11])?
A: 86.7%

Q: With c1ccc(C(=NNc2nc3ccccc3s2)c2ccccn2)cc1 as the compound, how does the inhibition [6] read?
A: 61% (active)

Q: And the inhibition (PEG-3 [10])?
A: 101%

Q: And the inhibition (PEG-3 [11])?
A: 102%

Q: Which inhibition [6] does the source give for COc1cccc2c1C(=O)c1c(O)c3c(c(O)c1C2=O)CC(O)(C(C)=NNC(=O)c1ccc(Cl)c(Cl)c1)CC3OC1CC(N)C(O)C(C)O1 (stereo not given) here?
A: 96.6% (active)

Q: And the inhibition (PEG-3 [10])?
A: 102%

Q: And the inhibition (PEG-3 [11])?
A: 101%

Q: What about the inhibition (Rat fibroblasts (CREF) [12]) of the same compound?
A: 99.3%

Q: And the inhibition (Rat fibroblasts (CREF) [13])?
A: 98.6%

Q: For COc1ccc2sc(-c3ccc(S(C)(=O)=O)cc3)c(C#Cc3cncn3C)c2c1, which inhibition [6] is on record?
A: 51.8% (active)

Q: What about the inhibition (PEG-3 [10]) of the same compound?
A: -25.4%

Q: And the inhibition (PEG-3 [11])?
A: 60.8% [run 2, dose range 1, at 50 µM]

Q: And the activity [2]?
A: 66.7%

Q: What about the activity [3] of the same compound?
A: 34.3%

Q: And the activity, % sensitization [14]?
A: 13.3%

Q: What about the activity, % sensitization [15] of the same compound?
A: 10.2%

Q: And the activity, % sensitization [16]?
A: -20.9%

Q: What about the activity, % sensitization [17] of the same compound?
A: -2.18%

Q: What does the source list for Cc1ccc(OCC(=O)c2cc(C)n(Cc3ccco3)c2C)c([N+](=O)[O-])n1?
A: inhibition [6]: 71.5% (active); inhibition [7]: 64.6% (active); inhibition [8]: 82.9% (active); inhibition (PEG-3 [10]): 58%; inhibition (PEG-3 [11]): 62.9%; inhibition (Rat fibroblasts (CREF) [12]): -20.4%; inhibition (Rat fibroblasts (CREF) [13]): -12.2%

Q: For Cc1ccc(-c2nc3ccccc3[nH]2)cc1NC(=O)c1sc2ccccc2c1Cl, which inhibition [6] is on record?
A: -5.64% (inactive)

Q: What does the source list for CCOc1ccc2nc(N(CCCN(C)C)C(=O)c3ccc(C(=O)c4ccccc4)cc3)sc2c1?
A: inhibition [6]: 97.7% (active); inhibition (PEG-3 [10]): 102%; inhibition (PEG-3 [11]): 101%; activity [2]: 87.4%; activity [3]: 98.2%
